# In paper PMC11062922 (Nature Chemical Biology, 2023):
# Like-named read-outs stand apart in the source and are kept apart here.
# Target: Q6ZSR9 (human, UniProt Q6ZSR9)
# Details: read-out: apparent Kd, n = 1
# Sequence of Q6ZSR9 (Q6ZSR9 whole entry, looked up): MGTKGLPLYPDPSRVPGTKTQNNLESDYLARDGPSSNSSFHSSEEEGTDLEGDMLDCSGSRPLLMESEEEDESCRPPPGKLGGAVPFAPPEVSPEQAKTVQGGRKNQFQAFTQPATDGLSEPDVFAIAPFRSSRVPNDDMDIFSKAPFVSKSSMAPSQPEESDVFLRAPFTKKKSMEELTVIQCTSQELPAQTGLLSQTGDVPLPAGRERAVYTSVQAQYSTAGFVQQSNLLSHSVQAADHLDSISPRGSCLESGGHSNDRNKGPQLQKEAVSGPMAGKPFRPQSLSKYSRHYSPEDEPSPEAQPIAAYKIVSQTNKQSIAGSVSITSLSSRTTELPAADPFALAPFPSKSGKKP
substance,measurement,setting,value
Lestaurtinib,potency estimated from few doses,"compound concentrations:100 nM and 1000 nM (sheet 'Lestaurtinib' of Supplementary Table 1),run:Lestaurtinib_02496_R1,Plate:MR013",65.5 nM
same,potency estimated from few doses,"compound concentrations:100 nM and 1000 nM (sheet 'Lestaurtinib' of Supplementary Table 1),run:Lestaurtinib_02496_R2,Plate:MR013",59.5 nM
same,potency estimated from few doses,"compound concentrations:100 nM and 1000 nM (sheet 'Lestaurtinib' of Supplementary Table 1),run:Lestaurtinib_02496_R3,Plate:MR013",66.8 nM
same,potency estimated from few doses,"compound concentrations:100 nM and 1000 nM (sheet 'Lestaurtinib' of Supplementary Table 1),run:Lestaurtinib_02566_R2,Plate:MR014",55.7 nM
same,potency estimated from few doses,"compound concentrations:100 nM and 1000 nM (sheet 'Lestaurtinib' of Supplementary Table 1),run:Lestaurtinib_02566_R3,Plate:MR014",80.5 nM
same,potency estimated from few doses,"compound concentrations:100 nM and 1000 nM (sheet 'Lestaurtinib' of Supplementary Table 1),run:Lestaurtinib_02572_R1,Plate:MR015",40.6 nM
same,potency estimated from few doses,"compound concentrations:100 nM and 1000 nM (sheet 'Lestaurtinib' of Supplementary Table 1),run:Lestaurtinib_02572_R2,Plate:MR015",74.4 nM
same,potency estimated from few doses,"compound concentrations:100 nM and 1000 nM (sheet 'Lestaurtinib' of Supplementary Table 1),run:Lestaurtinib_02572_R3,Plate:MR015",48.9 nM
same,potency estimated from few doses,"compound concentrations:100 nM and 1000 nM (sheet 'Lestaurtinib' of Supplementary Table 1),run:Lestaurtinib_02577_R1,Plate:MR016",63.4 nM
same,potency estimated from few doses,"compound concentrations:100 nM and 1000 nM (sheet 'Lestaurtinib' of Supplementary Table 1),run:Lestaurtinib_02577_R2,Plate:MR016",53.4 nM
same,potency estimated from few doses,"compound concentrations:100 nM and 1000 nM (sheet 'Lestaurtinib' of Supplementary Table 1),run:Lestaurtinib_02577_R3,Plate:MR016",59.4 nM
same,potency estimated from few doses,"compound concentrations:100 nM and 1000 nM (sheet 'Lestaurtinib' of Supplementary Table 1),run:Lestaurtinib_02584_R1,Plate:MR017",92.8 nM
same,potency estimated from few doses,"compound concentrations:100 nM and 1000 nM (sheet 'Lestaurtinib' of Supplementary Table 1),run:Lestaurtinib_02584_R2,Plate:MR017",64.9 nM
same,potency estimated from few doses,"compound concentrations:100 nM and 1000 nM (sheet 'Lestaurtinib' of Supplementary Table 1),run:Lestaurtinib_02584_R3,Plate:MR017",79 nM
same,potency estimated from few doses,"compound concentrations:100 nM and 1000 nM (sheet 'Lestaurtinib' of Supplementary Table 1),run:Lestaurtinib_02601_R1,Plate:MR018",49.8 nM
same,potency estimated from few doses,"compound concentrations:100 nM and 1000 nM (sheet 'Lestaurtinib' of Supplementary Table 1),run:Lestaurtinib_02601_R3,Plate:MR018",44.4 nM
same,potency estimated from few doses,"compound concentrations:100 nM and 1000 nM (sheet 'Lestaurtinib' of Supplementary Table 1),run:Lestaurtinib_02606_R2,Plate:MR019",52 nM
same,potency estimated from few doses,"compound concentrations:100 nM and 1000 nM (sheet 'Lestaurtinib' of Supplementary Table 1),run:Lestaurtinib_02606_R3,Plate:MR019",60.4 nM
same,potency estimated from few doses,"compound concentrations:100 nM and 1000 nM (sheet 'Lestaurtinib' of Supplementary Table 1),run:Lestaurtinib_02624_R2,Plate:MR020",61.1 nM
same,potency estimated from few doses,"compound concentrations:100 nM and 1000 nM (sheet 'Lestaurtinib' of Supplementary Table 1),run:Lestaurtinib_02624_R3,Plate:MR020",55.5 nM
same,potency estimated from few doses,"compound concentrations:100 nM and 1000 nM (sheet 'Lestaurtinib' of Supplementary Table 1),run:Lestaurtinib_02724_R2,Plate:MR021",51.2 nM
same,potency estimated from few doses,"compound concentrations:100 nM and 1000 nM (sheet 'Lestaurtinib' of Supplementary Table 1),run:Lestaurtinib_02724_R3,Plate:MR021",61.2 nM
same,potency estimated from few doses,"compound concentrations:100 nM and 1000 nM (sheet 'Lestaurtinib' of Supplementary Table 1),run:Lestaurtinib_02741_R1,Plate:MR023",77.1 nM
same,potency estimated from few doses,"compound concentrations:100 nM and 1000 nM (sheet 'Lestaurtinib' of Supplementary Table 1),run:Lestaurtinib_02741_R2,Plate:MR023",85.4 nM
same,potency estimated from few doses,"compound concentrations:100 nM and 1000 nM (sheet 'Lestaurtinib' of Supplementary Table 1),run:Lestaurtinib_02741_R3,Plate:MR023",77.2 nM
same,potency estimated from few doses,"compound concentrations:100 nM and 1000 nM (sheet 'Lestaurtinib' of Supplementary Table 1),run:Lestaurtinib_02748_R1,Plate:MR024",67.4 nM
same,potency estimated from few doses,"compound concentrations:100 nM and 1000 nM (sheet 'Lestaurtinib' of Supplementary Table 1),run:Lestaurtinib_02748_R2,Plate:MR024",46.2 nM
same,potency estimated from few doses,"compound concentrations:100 nM and 1000 nM (sheet 'Lestaurtinib' of Supplementary Table 1),run:Lestaurtinib_02748_R3,Plate:MR024",66.5 nM
same,potency estimated from few doses,"compound concentrations:100 nM and 1000 nM (sheet 'Lestaurtinib' of Supplementary Table 1),run:Lestaurtinib_02752_R1,Plate:MR025",48.7 nM
same,potency estimated from few doses,"compound concentrations:100 nM and 1000 nM (sheet 'Lestaurtinib' of Supplementary Table 1),run:Lestaurtinib_02765_R2,Plate:MR026",131 nM
same,potency estimated from few doses,"compound concentrations:100 nM and 1000 nM (sheet 'Lestaurtinib' of Supplementary Table 1),run:Lestaurtinib_02765_R3,Plate:MR026",71.7 nM
same,potency estimated from few doses,"compound concentrations:100 nM and 1000 nM (sheet 'Lestaurtinib' of Supplementary Table 1),run:Lestaurtinib_02766_R1,Plate:MR027",47.5 nM
same,potency estimated from few doses,"compound concentrations:100 nM and 1000 nM (sheet 'Lestaurtinib' of Supplementary Table 1),run:Lestaurtinib_02766_R2,Plate:MR027",37.3 nM
same,potency estimated from few doses,"compound concentrations:100 nM and 1000 nM (sheet 'Lestaurtinib' of Supplementary Table 1),run:Lestaurtinib_02766_R3,Plate:MR027",47 nM
same,potency estimated from few doses,"compound concentrations:100 nM and 1000 nM (sheet 'Lestaurtinib' of Supplementary Table 1),run:Lestaurtinib_02768_R1,Plate:MR028",48.3 nM
same,potency estimated from few doses,"compound concentrations:100 nM and 1000 nM (sheet 'Lestaurtinib' of Supplementary Table 1),run:Lestaurtinib_02768_R2,Plate:MR028",49.7 nM
same,potency estimated from few doses,"compound concentrations:100 nM and 1000 nM (sheet 'Lestaurtinib' of Supplementary Table 1),run:Lestaurtinib_02768_R3,Plate:MR028",57.7 nM
same,potency estimated from few doses,"compound concentrations:100 nM and 1000 nM (sheet 'Lestaurtinib' of Supplementary Table 1),run:Lestaurtinib_02795_R1,Plate:MR022",67.2 nM
same,potency estimated from few doses,"compound concentrations:100 nM and 1000 nM (sheet 'Lestaurtinib' of Supplementary Table 1),run:Lestaurtinib_02795_R2,Plate:MR022",73.9 nM
same,potency estimated from few doses,"compound concentrations:100 nM and 1000 nM (sheet 'Lestaurtinib' of Supplementary Table 1),run:Lestaurtinib_02802_R1,Plate:MR029",52.5 nM
same,potency estimated from few doses,"compound concentrations:100 nM and 1000 nM (sheet 'Lestaurtinib' of Supplementary Table 1),run:Lestaurtinib_02802_R2,Plate:MR029",43.8 nM
same,potency estimated from few doses,"compound concentrations:100 nM and 1000 nM (sheet 'Lestaurtinib' of Supplementary Table 1),run:Lestaurtinib_02896_R3,Plate:MR030",88 nM
same,potency estimated from few doses,"compound concentrations:100 nM and 1000 nM (sheet 'Lestaurtinib' of Supplementary Table 1),run:Lestaurtinib_03172_R1,Plate:MR031",51.8 nM
